Screens deposited in PubChem BioAssay by National Center for Advancing Translational Sciences (NCATS).
Gal4-VP16 FLuc: Gal4-VP16 reporter inhibition counter-screen. Drosophila S2 Gal4-VP16 UAS-luciferase, luminescence, 20 h. Potency, µM (series often up to 53.6 µM), for inactives: at the top dose activity, negative = inhibition, usual class: inhibitors. hit rate 3.5% among 310,000;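 note: Gal4-VP16 expression switched on by copper sulfate through the metallothionein promoter; nearly all actives have a fitted effect of over 50% in size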
PLK1 PBD block: inhibitors of human PLK1 polo-box domain binding | Plk1 PBD binding of FITC phosphopeptide, fluorescence polarization | Potency, µM, for the others: max response, negative = inhibition, hits mostly inhibitors | hit rate 2.8% among 360,000; note: series mostly up to about 57 µM; nearly all actives have a fitted effect of over 65% in size
ALDH1A1 block: ALDH1A1 (human) enzyme inhibition; Purified ALDH1A1, NADH fluorescence, propionaldehyde substrate; Potency, µM (top dose mostly 75.3 µM), for the others: top-dose activity, negative = inhibition, usual class: inhibitors; hit rate 7.3% among 220,000; AID 1030; active = well fitted inhibition curve with a large enough effect, not every such curve was filed as active; inconclusive = small, poorly fitted or top-dose-only effect, or another doubt; inactive = no such curve, though single readings can be large or run the other way;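 note: plate controls were no enzyme wells and a reference inhibitor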
Sfp inh: blocks B. subtilis Sfp PPTase activity; Biochemical Sfp PPTase activity, qHTS; Potency, µM, for inactives: largest response in the series, negative = inhibition, actives largely listed as inhibitors; hit rate 3.5% among 310,000;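 note: the enzyme is Sfp with the accession as filed and its product quenches rhodamine fluorescence; 0% = enzyme reaction without inhibitor and -100% = no enzyme wells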
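Fluorescence-quenching assay with 15 nM Sfp, 5 uM rhodamine-CoA and 12.5 uM BHQ-2-labelled ybbR peptide in pH 7.6 Hepes/MgCl2 buffer. Enzyme was pre-incubated with compound for 15 min at room temperature. Rate was taken from the 30-min fluorescence change (525/598 nm).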
RORg inh: ROR gamma (mouse) transcription inhibition; Drosophila S2 Gal4-RORgamma UAS-luciferase reporter, 20 h; hit rate 5.4% among 310,000; AID 2551; Potency, µM (top dose mostly 53.6 µM), without a hit: at the top dose activity change, negative = inhibition, actives largely listed as inhibitors; note: nearly all actives have a fitted effect of over 60% in size
Target sequence (P51450 whole entry, looked up, the tested form may be a part): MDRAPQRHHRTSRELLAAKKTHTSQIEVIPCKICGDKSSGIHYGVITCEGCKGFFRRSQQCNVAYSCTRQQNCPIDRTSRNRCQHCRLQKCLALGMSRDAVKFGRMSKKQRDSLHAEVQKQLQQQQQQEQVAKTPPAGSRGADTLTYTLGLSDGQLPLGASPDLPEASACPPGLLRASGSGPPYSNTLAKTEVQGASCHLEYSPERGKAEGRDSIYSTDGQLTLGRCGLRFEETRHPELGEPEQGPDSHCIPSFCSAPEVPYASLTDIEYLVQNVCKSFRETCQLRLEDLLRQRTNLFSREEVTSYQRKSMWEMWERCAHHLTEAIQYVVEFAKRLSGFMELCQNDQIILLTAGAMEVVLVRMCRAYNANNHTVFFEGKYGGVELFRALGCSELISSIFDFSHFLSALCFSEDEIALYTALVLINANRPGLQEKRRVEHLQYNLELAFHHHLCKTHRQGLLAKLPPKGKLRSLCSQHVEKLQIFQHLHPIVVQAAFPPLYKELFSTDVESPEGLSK
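Drosophila S2 cells stably expressing Gal4-DBD/mouse RORγ fusion under metallothionein promoter plus UAS-luciferase; compound 1 h, then 700 uM CuSO4 induction for 20 h at ambient temperature; inhibition read as reduced luminescence.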
* hit, by the source's call; [ ] = another dose, or the depositor's remark. A selection: hits, their analogues and other compounds. The true share with any hit is near 12%. Unless noted, calls come from the whole dose curve; as a rule, active = well fitted curve in the direction sought with a large enough effect; inconclusive = small, poorly fitted or top-dose-only effect, or another doubt; inactive = no such curve, though single readings can be large; an effect the other way counts as inactive or inconclusive. Unless noted, % is set by controls: 0 for no effect and ±100 for the full control effect; potency is the fitted concentration of half-maximal effect.

How did CCOC(=O)C1=C(C)Nc2ncnn2C1c1ccc(N(C)C)cc1 (stereo not drawn) do in these assays?
Gal4-VP16 FLuc: -3.1%; PLK1 PBD block: inconclusive; ALDH1A1 block: 17.8µM*; Sfp inh: 5.5%; RORg inh: 3.9%

How did CCc1cc2c(N3CCN(C(=O)c4ccco4)CC3)ncnc2s1 do in these assays?
Gal4-VP16 FLuc: -7.3%; PLK1 PBD block: -4.4%; ALDH1A1 block: inconclusive; Sfp inh: 5.5%; RORg inh: inconclusive

How did CCCCOc1cccc(C2C(C(=O)c3ccc(C)o3)=C(O)C(=O)N2c2nnc(C)s2)c1 (stereo not drawn) do in these assays?
PLK1 PBD block: inconclusive; Sfp inh: 50.1µM*

How did O=C(/C=C/c1ccccc1)OCc1ccccc1 do in these assays?
Gal4-VP16 FLuc: 8.2%; Sfp inh: -13.1%; RORg inh: 12.7%[10 µM]

Results for N=C1/C(=C\c2ccc(OC(=O)c3ccccc3)cc2)C(=O)N=C2SC(N3CCOCC3)=NN12 ?
Gal4-VP16 FLuc: inconclusive; PLK1 PBD block: 23.8µM*; Sfp inh: -15.1%; RORg inh: inconclusive

How did COc1ccc2cc(C(=O)N3CCCCCC3)sc(=O)c2c1OC do in these assays?
Gal4-VP16 FLuc: 1.5%; PLK1 PBD block: -7.1%; ALDH1A1 block: 8.91µM*; Sfp inh: 2.0%; RORg inh: 2.8%

How did COc1cc([N+](=O)[O-])ccc1NC(=S)NNC(=O)CCC(=O)Nc1ccccc1Cl do in these assays?
Gal4-VP16 FLuc: -5.9%; PLK1 PBD block: -22.7%; Sfp inh: 1.2%; RORg inh: 17.8%

What do the screens show for `O=CNc1cc(-c2cccc(O)c2)cn2c(-c3ccc(F)cc3)cnc12`?
PLK1 PBD block: -17.6%

How did O=C(CSc1nccn1Cc1ccccc1)Nc1nccs1 do in these assays?
Gal4-VP16 FLuc: 5.5%; PLK1 PBD block: -9.2%; ALDH1A1 block: -0.3%; Sfp inh: 10.3%; RORg inh: 1.0%

What do the screens show for `NS(=O)(=O)c1ccc(NC(=S)Nc2ccc(S(=O)(=O)N3CCCC3)cc2)cc1`?
Gal4-VP16 FLuc: -2.3%; PLK1 PBD block: inconclusive; ALDH1A1 block: inconclusive; Sfp inh: 50.1µM*; RORg inh: 3.5%

How did O=C(O)c1ccc2c(c1)C1C=CCC1C(c1cc3c(cc1Br)OCO3)N2 (stereo not drawn) do in these assays?
Gal4-VP16 FLuc: -0.4%; PLK1 PBD block: inconclusive; ALDH1A1 block: 5.6%; Sfp inh: -5.0%; RORg inh: 9.0%

Results for COc1cccc(-c2nnc3n2N=C(c2c(OC)cccc2OC)CS3)c1 ?
Gal4-VP16 FLuc: -2.6%; Sfp inh: -10.0%; RORg inh: -29.2%

What do the screens show for `COC(=O)CC1C(=O)NCCN1C(=S)NC(=O)c1ccccc1[N+](=O)[O-]` (stereo not drawn)?
Gal4-VP16 FLuc: -3.8%; PLK1 PBD block: -18.2%; ALDH1A1 block: -8.6%; Sfp inh: 79.4µM*; RORg inh: -19.7%

How did CCOCCn1cnc2sc(C(=O)Nc3nc(C)c(C(=O)OCC)s3)c(C)c2c1=O do in these assays?
Gal4-VP16 FLuc: -10.2%; ALDH1A1 block: 1.5%; Sfp inh: 12.1%; RORg inh: 4.47µM*

What do the screens show for `Cc1ccc(S(=O)(=O)c2nc(/C=C/c3ccccc3)oc2N2CCC(C(N)=O)CC2)cc1`?
PLK1 PBD block: -11.1%

How did Cc1cccc(-n2ccnc2SCC(=O)Nc2nccs2)c1C do in these assays?
Gal4-VP16 FLuc: 9.9%; PLK1 PBD block: 26.7µM*; ALDH1A1 block: -10.5%; Sfp inh: 18.3%; RORg inh: inconclusive

How did O=C(c1cccs1)[C@@H]1[C@@H]2C(=O)N(Cc3ccc4c(c3)OCO4)C(=O)[C@@H]2C2c3ccccc3C=CN21 (stereo partly drawn) do in these assays?
Gal4-VP16 FLuc: 2.2%; ALDH1A1 block: 14.1µM*; Sfp inh: -2.6%; RORg inh: -11.0%

How did NS(=O)(=O)c1ccc(CCNC(=O)c2cc(-c3ccc(Br)cc3)nc3ccccc23)cc1 do in these assays?
Gal4-VP16 FLuc: inconclusive; PLK1 PBD block: 1.7%; ALDH1A1 block: 1.1%; Sfp inh: -4.6%; RORg inh: 3.55µM*

Results for O=C(Nc1ccccc1C(F)(F)F)c1c(F)cccc1Cl ?
Gal4-VP16 FLuc: -16.5%; PLK1 PBD block: 29.9µM*; ALDH1A1 block: 5.4%; Sfp inh: 12.5%; RORg inh: 4.1%

What do the screens show for `O=C(/C=C/c1ccc(Br)cc1)NC(=S)N1CCOCC1`?
Gal4-VP16 FLuc: 0.398µM*; PLK1 PBD block: -4.0%; ALDH1A1 block: inconclusive; Sfp inh: -6.0%; RORg inh: 0.708µM*

Results for COc1ccc(CNC(=S)NCc2ccc(OC)cc2)cc1 ?
Gal4-VP16 FLuc: -8.2%[10 µM]; PLK1 PBD block: -0.8%; ALDH1A1 block: 20µM*; Sfp inh: 18.5%; RORg inh: 12.6µM*

How did N#CC(c1ccc(Cl)nn1)c1ccccc1Cl (stereo not drawn) do in these assays?
Gal4-VP16 FLuc: -12.9%; PLK1 PBD block: 1.6%; ALDH1A1 block: 3.98µM*; Sfp inh: -7.7%; RORg inh: 22.3%

How did Cc1csc2ncnc(NCCc3ccccn3)c12 do in these assays?
Gal4-VP16 FLuc: 10µM*; PLK1 PBD block: -5.8%; ALDH1A1 block: 1.6%; Sfp inh: 15.9%; RORg inh: -5.9%

How did CCC1CCCCN1CCn1c(=S)[nH]c2cc(OC)c(OC)cc2c1=O (stereo not drawn) do in these assays?
Gal4-VP16 FLuc: -14.1%; PLK1 PBD block: -2.8%; ALDH1A1 block: -3.5%; Sfp inh: -2.0%; RORg inh: 10µM*

What do the screens show for `Cc1ccccc1NC(=O)/C=C/c1ccc([N+](=O)[O-])s1`?
Gal4-VP16 FLuc: 3.16µM*; PLK1 PBD block: -19.9%; ALDH1A1 block: -2.7%; Sfp inh: 4.8%; RORg inh: 4.47µM*

What do the screens show for `O=C(/C=C/c1ccc2c(c1)OCO2)c1cccs1`?
Gal4-VP16 FLuc: inconclusive; ALDH1A1 block: inconclusive; Sfp inh: 70.8µM*; RORg inh: inconclusive

What do the screens show for `CC1=C(C(=O)OC(C)C)C(c2c[nH]c3ccccc23)n2ncnc2N1` (stereo not drawn)?
Gal4-VP16 FLuc: 5.0%; PLK1 PBD block: -0.6%; ALDH1A1 block: 14.8%; Sfp inh: 20.6%; RORg inh: -0.6%

How did COc1ccc(C)cc1Nc1n[n+](C)c(-c2c3ccccc3cc3ccccc23)s1 do in these assays?
Gal4-VP16 FLuc: 9.5%; PLK1 PBD block: -6.7%; Sfp inh: 12.0%; RORg inh: inconclusive

How did COc1ccc(Oc2c(OC)cc(NCc3ccc(CN)cc3)c3ncccc23)cc1 do in these assays?
PLK1 PBD block: -23.1%

What do the screens show for `Cc1ccc(-n2c(C)cc(/C([O-])=C(/C(=S)Nc3ccc(F)c(Cl)c3)[n+]3ccccc3)c2C)cc1`?
Gal4-VP16 FLuc: 2.5%; PLK1 PBD block: -11.4%; ALDH1A1 block: inconclusive; Sfp inh: 56.2µM*; RORg inh: -14.0%

How did COC(=O)[C@@]1(Cc2ccccc2)[C@H]2c3cc(C(=O)N(C)C)n(Cc4ccsc4Br)c3C[C@H]2CN1C(=O)c1ccccc1 do in these assays?
Gal4-VP16 FLuc: 2.2%; ALDH1A1 block: 14.7%; Sfp inh: -7.1%; RORg inh: 4.4%

What do the screens show for `S=C(NCCSCc1ccc(Cl)cc1Cl)Nc1ccccc1`?
Gal4-VP16 FLuc: 3.98µM*; PLK1 PBD block: -26.9%; ALDH1A1 block: -3.2%; Sfp inh: 15.3%; RORg inh: 3.16µM*

How did CCCS(=O)(=O)NC(=O)C1(C)CCCN(C(=O)c2cc(OC)c(OC)c(OC)c2)C1 (stereo not drawn) do in these assays?
PLK1 PBD block: 10.0%

What do the screens show for `O=C(NCc1ccco1)c1cnn2c1NC(c1ccccc1)CC2C(F)(F)F` (stereo not drawn)?
Gal4-VP16 FLuc: 0.2%; PLK1 PBD block: -7.9%; ALDH1A1 block: -4.2%; Sfp inh: -13.8%; RORg inh: 3.0%[10 µM]
